The nature of test [1]: ATG_E_Box_CIS: Attagene CIS-FACTORIAL HepG2 Assay for human Enhancer Box (E-box) (AID 2282936). The following applies: HepG2 E-box cis-reporter transcription, actives raise or lower the signal. Put shortly:
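DMSO served as negative control and baseline for bidirectional fitting. Human hepatoma HepG2 cells, transiently transfected with cis-reporter constructs, were dosed 24 h; reporter mRNA read by RT-PCR and capillary electrophoresis.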

The nature of test [2]: ATG_M_61_CIS: Attagene CIS-FACTORIAL HepG2 Assay for M61 Transcription Factor (Internal Marker) (AID 2282937). The following applies: HepG2 Attagene CIS-FACTORIAL M61 internal marker reporter; actives raise or lower the signal. Put shortly:
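This endpoint serves as an internal background control within a multiplexed HepG2 cis-reporter panel. Cells are exposed for 24 h; reporter mRNA is amplified, fluorescently labelled and sized by capillary electrophoresis, with DMSO as negative control.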

Test [3] in a line: ATG_EGR_CIS: Attagene CIS-FACTORIAL HepG2 Assay for human Early Growth Response 1 (EGR1) (AID 2282938). The following applies: HepG2 Attagene CIS-FACTORIAL EGR reporter mRNA; actives raise or lower the signal. Put shortly: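 HepG2, transient MRTU transfection (cis promoters), 24 h compound. RNA → RT (oligo-dT) → PCR → 6-FAM labelling → HpaI cut → CE fluorescence. Bidirectional fit, DMSO baseline.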

Test [4] can be described thus: ATG_M_19_CIS: Attagene CIS-FACTORIAL HepG2 Assay for M19 Transcription Factor (Internal Marker) (AID 2282939). The following applies: HepG2 Attagene CIS-FACTORIAL M19 internal marker reporter; actives raise or lower the signal. Put shortly: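 Signals come from fluorescence of labelled reporter-specific PCR fragments resolved by capillary electrophoresis, following 24 h treatment of HepG2 cells transfected with cis-promoter reporter units; activity was fitted in both directions relative to DMSO.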

The nature of test [5]: ATG_ERE_CIS: Attagene CIS-FACTORIAL HepG2 Assay for Estrogen Response Element (ERE) (AID 2282940). The following applies: HepG2 ERE cis-reporter, Attagene RNA transcript; actives raise or lower the signal. Put shortly: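 Fluorescence of capillary-separated, FAM-labelled reporter cDNA fragments indicates reporter mRNA levels in HepG2 cells exposed to chemicals for 24 h. Transient transfection with cis-regulated units; data fitted in both directions against DMSO.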

The nature of test [6]: ATG_Ets_CIS: Attagene CIS-FACTORIAL HepG2 Assay for human Erythroblast Transformation Specific (ETS) (AID 2282941). The following applies: HepG2 ETS cis-reporter transcription, actives raise or lower the signal. Put shortly:
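Steps: transfect HepG2 with multiple reporter units; treat compound 24 h; isolate RNA, DNase-treat, reverse-transcribe; PCR-amplify, label with 6-FAM, digest with HpaI; separate by capillary electrophoresis. Activity fitted both directions versus DMSO.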

In test [7] the target is Hepatocyte nuclear factor 3-beta (Homo sapiens) (UniProt Q9Y261). Description: ATG_FoxA2_CIS: Attagene CIS-FACTORIAL HepG2 Assay for human Forkhead box A2 (FOXA2) (AID 2282942). The following applies: HepG2 cis-reporter transcription factor activity, 24 h; actives raise or lower the signal. Put shortly:
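Cells: HepG2, transient multiplex reporter transfection. Exposure 24 h. Detection: reporter-specific RT-PCR, fluorescent labelling, restriction digest, capillary electrophoresis. Analysis: bidirectional curve fit, DMSO as negative control.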

Test [8] is described as follows: ATG_FoxO_CIS: Attagene CIS-FACTORIAL HepG2 Assay for human Forkhead box O (FoxO) (AID 2282943). The following applies: HepG2 Attagene cis-reporter, FoxO element, mRNA; actives raise or lower the signal. Put shortly: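 HepG2, transient MRTU transfection (cis element, endogenous TFs). Dose 24 h. TriZol RNA → oligo(dT) RT → PCR → 6-FAM primer extension → HpaI cut → CE. Gain/loss vs DMSO.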

Test [9] can be described thus: ATG_GATA_CIS: Attagene CIS-FACTORIAL HepG2 Assay for human GATA Binding Protein (AID 2282944). The following applies: HepG2 GATA cis-element reporter, Attagene multiplex mRNA; actives raise or lower the signal. Put shortly: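 After transfecting HepG2 cells with multiple cis-regulated reporter units, chemicals are dosed for 24 h; isolated RNA undergoes RT-PCR and fluorescent labeling before capillary electrophoresis, with activity expressed against DMSO.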

Test [10] can be described thus: ATG_GLI_CIS: Attagene CIS-FACTORIAL HepG2 Assay for human Zinc Finger Protein GLI1 (AID 2282945). The following applies: HepG2, Attagene cis-factorial reporter mRNA, GLI element; actives raise or lower the signal. Put shortly: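 Bidirectional curve fits relative to DMSO, using reporter mRNA levels from RT-PCR plus capillary electrophoresis. Cells were HepG2 transiently carrying cis-regulated reporter constructs, harvested 24 h after dosing.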

Test [11] is described as follows: ATG_GRE_CIS: Attagene CIS-FACTORIAL HepG2 Assay for human Glucocorticoid Response Elements (GRE) (AID 2282947). The following applies: HepG2 GRE cis-reporter, Attagene multiplex mRNA; actives raise or lower the signal. Put shortly: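 Assay uses human hepatoma HepG2 cells transfected with cis-promoter reporter units, exposed 24 h. mRNA from reporters detected by RT-PCR plus capillary electrophoresis; DMSO serves as negative control and baseline.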

Test [12] is described as follows: ATG_ISRE_CIS: Attagene CIS-FACTORIAL HepG2 Assay for human Interferon Regulatory Factor 1 (IRF1) binding to an Interferon-Stimulated Response Element (ISRE) (AID 2282948). The following applies: HepG2 ISRE cis-reporter (Attagene), mRNA transcription readout; actives raise or lower the signal. Put shortly:
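Transfected HepG2 (multiple reporter transcription units, cis elements) dosed 24 h. RNA → oligo(dT) RT → PCR → 6-FAM primer extension → HpaI → CE. DMSO = negative control/baseline.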

Test [13] is described as follows: ATG_M_32_CIS: Attagene CIS-FACTORIAL HepG2 Assay for M32 Transcription Factor (Internal Marker) (AID 2282949).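 Note: background control marker of the multiplexed CIS panel rather than a real target.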 The following applies: HepG2 Attagene cis-factorial M32 reporter, mRNA; actives raise or lower the signal. Put shortly:
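Internal background marker read-out: RT-PCR/capillary electrophoresis fluorescence of reporter transcripts from transiently transfected HepG2 cells after 24 h chemical exposure. Activity fitted bidirectionally relative to DMSO negative control.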

Test [14] is described as follows: ATG_M_06_CIS: Attagene CIS-FACTORIAL HepG2 Assay for M06 Transcription Factor (Internal Marker) (AID 2282950). The following applies: HepG2 Attagene CIS-FACTORIAL M06 internal marker reporter; actives raise or lower the signal. Put shortly:
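HepG2 liver cells, 24 h exposure. Reporter transcripts from transfected cis-element constructs quantified by RT-PCR/capillary electrophoresis fluorescence. Bidirectional curve fit against DMSO.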

The target in test [15] is Hepatocyte nuclear factor 6 (Homo sapiens) (UniProt Q9UBC0). As to the kind of experiment: ATG_HNF6_CIS: Attagene CIS-FACTORIAL HepG2 Assay for human Hepatocyte Nuclear Factor 6 (HNF6) (AID 2282952). The following applies: HepG2 Attagene cis-factorial HNF6 reporter transcription; actives raise or lower the signal. Put shortly:
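Cells are HepG2 carrying transiently transfected cis-promoter reporter units. Treatment lasts 24 h, after which reporter transcripts are reverse-transcribed, amplified, FAM-labelled and sized by capillary electrophoresis. DMSO serves as baseline.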

Test [16] deals with Heat shock factor protein 1 (Homo sapiens) (UniProt Q00613). Description: ATG_HSE_CIS: Attagene CIS-FACTORIAL HepG2 Assay for human Heat Shock Transcription Factor 1 (HSE) (AID 2282953). The following applies: HepG2 HSE cis-reporter, Attagene RNA transcription; actives raise or lower the signal. Put shortly:
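Endogenous transcription factor activity captured via cis-promoter reporter units transfected into HepG2; treatment lasted 24 h. Fluorescence intensity of reporter fragments analysed with bidirectional curve fitting, DMSO baseline.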

Test [17] can be described thus: ATG_MRE_CIS: Attagene CIS-FACTORIAL HepG2 Assay for human Metal Responsive Element (MRE) (AID 2282954). The following applies: HepG2 MRE cis-reporter transcription, Attagene multiplex; actives raise or lower the signal. Put shortly: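 After a 24 h chemical exposure, transiently transfected HepG2 cells yield RNA whose reporter sequences are amplified, FAM-labelled and sized by capillary electrophoresis. Curves are fitted bidirectionally relative to DMSO.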

Test [18] in a line: ATG_PBREM_CIS: Attagene CIS-FACTORIAL HepG2 Assay for human Phenobarbital-responsive Enhancer Module (PBREM) (AID 2282955). The following applies: HepG2 PBREM cis-reporter, Attagene multiplexed transcription; actives raise or lower the signal. Put shortly: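 HepG2, transient MRTU transfection, 24 h dosing; RNA → oligo(dT) RT → PCR → 6-FAM extension → HpaI → CE. Bidirectional fit vs DMSO.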

The target of test [19] is Hypoxia-inducible factor 1-alpha (Homo sapiens) (UniProt Q16665). Description: ATG_HIF1a_CIS: Attagene CIS-FACTORIAL HepG2 Assay for human Hypoxia Inducible Factor 1 (HIF1A) (AID 2282951). The following applies: HepG2 Attagene cis-factorial HIF1a reporter transcription; actives raise or lower the signal. Put shortly: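 HepG2, transient cis-reporter library, 24 h dosing. RNA → RT (oligo dT) → PCR → 6-FAM primer extension → HpaI → CE. Bidirectional curve fit vs DMSO.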

Each structure is given as a SMILES string. The source made the active and inactive calls. Rule for the calls: active = hit-call score of the fitted dose curve at least 0.9, where 1 is the maximum; inactive = score below 0.9.

From PubChem BioAssay (EPA / NIEHS) come the findings set out here.

Sequence of Heat shock factor protein 1 (Homo sapiens) (Q00613 whole entry, looked up, the tested form may be a part): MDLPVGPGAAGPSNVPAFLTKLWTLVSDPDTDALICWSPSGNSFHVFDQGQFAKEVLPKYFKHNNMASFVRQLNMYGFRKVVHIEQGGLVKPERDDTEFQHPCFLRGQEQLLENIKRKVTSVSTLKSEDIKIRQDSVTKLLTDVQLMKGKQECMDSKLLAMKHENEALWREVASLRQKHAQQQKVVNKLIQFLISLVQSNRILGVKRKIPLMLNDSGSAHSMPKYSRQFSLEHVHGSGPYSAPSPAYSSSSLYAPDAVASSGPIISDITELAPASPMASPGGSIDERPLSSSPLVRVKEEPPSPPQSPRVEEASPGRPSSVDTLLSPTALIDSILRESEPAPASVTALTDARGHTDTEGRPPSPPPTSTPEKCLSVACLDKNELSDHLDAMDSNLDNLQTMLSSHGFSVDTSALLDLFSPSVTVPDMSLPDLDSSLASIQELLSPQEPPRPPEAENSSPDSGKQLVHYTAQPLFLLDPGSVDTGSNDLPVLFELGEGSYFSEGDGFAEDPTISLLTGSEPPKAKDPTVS
Sequence of Hepatocyte nuclear factor 6 (Homo sapiens) (Q9UBC0 whole entry, looked up): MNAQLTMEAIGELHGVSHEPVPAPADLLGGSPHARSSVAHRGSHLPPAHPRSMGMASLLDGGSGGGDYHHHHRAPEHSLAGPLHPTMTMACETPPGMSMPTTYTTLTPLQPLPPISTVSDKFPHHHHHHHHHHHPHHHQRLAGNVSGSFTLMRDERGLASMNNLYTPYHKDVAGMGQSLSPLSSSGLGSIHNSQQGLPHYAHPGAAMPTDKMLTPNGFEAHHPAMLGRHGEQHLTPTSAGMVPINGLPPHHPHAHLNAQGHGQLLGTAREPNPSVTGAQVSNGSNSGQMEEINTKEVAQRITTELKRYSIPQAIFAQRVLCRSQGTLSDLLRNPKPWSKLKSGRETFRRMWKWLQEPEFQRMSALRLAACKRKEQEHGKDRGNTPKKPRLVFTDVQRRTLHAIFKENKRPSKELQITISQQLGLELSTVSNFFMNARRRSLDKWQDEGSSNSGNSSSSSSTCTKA
Sequence of Hepatocyte nuclear factor 3-beta (Homo sapiens) (Q9Y261 whole entry, looked up): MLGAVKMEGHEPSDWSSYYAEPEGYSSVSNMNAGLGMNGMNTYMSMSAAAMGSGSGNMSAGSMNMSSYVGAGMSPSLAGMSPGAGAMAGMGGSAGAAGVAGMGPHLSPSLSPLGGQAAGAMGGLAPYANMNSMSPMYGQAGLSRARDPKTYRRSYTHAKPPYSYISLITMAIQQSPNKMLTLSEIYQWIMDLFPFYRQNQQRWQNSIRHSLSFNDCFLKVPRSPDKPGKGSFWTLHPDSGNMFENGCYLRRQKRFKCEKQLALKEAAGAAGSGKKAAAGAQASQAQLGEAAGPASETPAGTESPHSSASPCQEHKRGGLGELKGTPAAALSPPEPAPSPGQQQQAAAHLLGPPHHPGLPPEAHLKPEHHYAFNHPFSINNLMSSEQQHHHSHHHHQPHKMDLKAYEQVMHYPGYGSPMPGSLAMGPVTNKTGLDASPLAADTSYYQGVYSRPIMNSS
Sequence of Hypoxia-inducible factor 1-alpha (Homo sapiens) (Q16665 whole entry, looked up): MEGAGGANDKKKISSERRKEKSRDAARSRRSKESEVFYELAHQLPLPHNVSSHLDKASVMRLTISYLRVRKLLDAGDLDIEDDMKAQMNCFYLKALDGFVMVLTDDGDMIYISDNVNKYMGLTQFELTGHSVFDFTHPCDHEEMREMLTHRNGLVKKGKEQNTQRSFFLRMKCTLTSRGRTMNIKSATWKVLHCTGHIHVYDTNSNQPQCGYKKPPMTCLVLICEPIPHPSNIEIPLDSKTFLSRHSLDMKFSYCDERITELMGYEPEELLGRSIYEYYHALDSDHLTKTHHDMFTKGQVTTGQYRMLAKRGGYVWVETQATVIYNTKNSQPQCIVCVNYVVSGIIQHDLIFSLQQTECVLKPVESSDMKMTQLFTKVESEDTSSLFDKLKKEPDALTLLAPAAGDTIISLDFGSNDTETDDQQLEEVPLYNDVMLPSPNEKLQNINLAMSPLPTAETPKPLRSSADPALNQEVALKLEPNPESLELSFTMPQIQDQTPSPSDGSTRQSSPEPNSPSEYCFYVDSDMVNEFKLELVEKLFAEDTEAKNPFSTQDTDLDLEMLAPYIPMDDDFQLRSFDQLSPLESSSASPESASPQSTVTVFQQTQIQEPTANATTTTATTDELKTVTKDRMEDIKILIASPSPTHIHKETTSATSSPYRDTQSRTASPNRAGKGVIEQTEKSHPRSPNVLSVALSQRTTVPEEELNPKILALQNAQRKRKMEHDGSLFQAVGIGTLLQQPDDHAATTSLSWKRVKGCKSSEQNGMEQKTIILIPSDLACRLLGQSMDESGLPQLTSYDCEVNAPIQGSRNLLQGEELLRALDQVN

For `Nc1ncn([C@@H]2O[C@H](CO)[C@@H](O)[C@H]2O)c(=O)n1`, the AC50 was 27.5 µM (active) in test [1], 39.5 µM (active) in test [6] and 10.8 µM (active) in [12]. Further, the outcome in test [2], in [3], in test [4], in test [5], in test [7] and in [8] was inactive. For the same molecule, the molecule was called inactive in test [9], in test [10], in test [11], in test [13], in [14] and in [15]. In addition, the outcome in [16], in test [17] and in test [18] was inactive.

`[Cl][In]([Cl])[Cl]`: the outcome in [1], in test [2], in test [3], in test [4], in test [6] and in test [7] was inactive. The molecule was called inactive in test [8], in test [9], in test [10], in [11], in [12] and in test [13]. Also, the molecule was classed as inactive in test [14], in test [19], in test [15], in test [17] and in test [18]. In test [5], the AC50 was 163 µM (active).

In the case of `CCCCC/C=C\CCC=O`, the outcome in test [1], in test [2], in [3], in [4], in test [5] and in [6] was inactive. Also, the outcome in test [7], in test [8], in test [9], in test [10], in [11] and in test [12] was inactive. Also, the call in [13], in [14], in test [19], in test [15], in test [16] and in [17] was inactive. Also, the result in test [18] was inactive.

Turning to `CC(=O)Oc1ccc(C)cc1`, the outcome in test [1], in test [2], in test [3], in test [4], in test [5] and in [6] was inactive. Moreover, the call in test [7], in test [8], in [9], in [10], in [11] and in test [13] was inactive. Moreover, the outcome in test [14], in [19], in [15], in test [16] and in test [17] was inactive.

Regarding `Cc1cc(C)c(C(=O)O)c(C)c1`, the result in [1], in [2], in test [3], in test [4], in [5] and in [6] was inactive. The call in test [7], in [8], in [9], in test [10], in [11] and in test [12] was inactive. Further, the molecule was called inactive in [13], in test [14], in test [19], in [15], in test [16] and in test [17]. Further, in [18], the outcome was inactive.

As to `CC=CC(=O)N(CC)c1ccccc1C`, the outcome in test [1], in test [2], in [3], in test [4], in test [5] and in test [6] was inactive. Besides, the outcome in test [7], in test [8], in test [9], in test [10], in test [11] and in [12] was inactive. In addition, the molecule was classed as inactive in test [13], in test [14], in test [15], in test [16] and in [17].

Consider `C=CC(C)(CCC=C(C)C)OC(=O)CC(C)C` (configuration not stated), for which the outcome in test [1], in [2], in test [3], in test [4], in [6] and in [7] was inactive. Further, the result in test [8], in test [9], in test [10], in test [11], in test [13] and in test [14] was inactive. Moreover, the outcome in [19], in test [15] and in test [18] was inactive. The AC50 in [5] is 74.1 µM (active); in [12], 147 µM (active); in [16], 155 µM (active); in [17] it was 148 µM (active).
